Shown are actives, neighbours in structure and some others; about 4.6% of the full set was active somewhere.
Wee1 stabilizer = human Wee1 degradation inhibition, primary screen; P30291; HeLa Luc-Wee1K328M stability, luciferase luminescence; 100% = proteasome inhibitor MG132 effect; reporter increase, % at 5 µM; 220,000 compounds, 1.2% hits; AID 1321;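 active = activation above the mean of all tested compounds plus 3 SD, set per screening run, cut at about 8.8% in these data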;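 note: cells exposed to compound for 20 h before luminescence read; 0% = DMSO alone and 100% = MG132 at 30 µM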
DAX1 inh-1 = inhibitors of DAX1 repression of SF-1 activated StAR promoter; HEK293T StAR-luciferase reporter, SF-1/DAX-1 repression relief; inhibition, % at 6.8 µM; 370,000 compounds, 1.1% hits; AID 652010;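 active = inhibition above the mean over all tested compounds plus 3 SD, cut at about 3.6% in these data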;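 note: 0% = DAX-1 cells with DMSO and 100% = cells lacking DAX-1 with DMSO; higher inhibition means more luminescence from relief of DAX-1 repression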
hgDAF-12 ag = activates the H. glycines DAF-12 receptor ligand-binding domain; activation, % at 6.8 µM; AID 687014; 370,000 compounds, 1.8% hits; HEK293 GAL4-hgDAF12 UAS-luciferase reporter, agonist luminescence; normalized to butyrate control;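 active = activation above a cutoff set at the mean of all screened compounds plus 3 SD, cut at about 10% in these data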;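 note: 0% = DMSO wells and 100% = sodium butyrate wells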
hcDAF12 agonist = activators of H. contortus DAF-12 nuclear receptor | AID 652067 | activation, % at 6.8 µM | HEK293 hcDAF-12 lit1-tk-luc reporter, luminescence; 0% DMSO, 100% Δ7-dafachronic acid | 370,000 compounds, 1.4% hits;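 active = activation above the mean of all tested compounds plus 3 SD, cut at about 5.5% in these data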;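 note: 100% = response to 3 µM Δ7-dafachronic acid high control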
DAX1 inh-2 = inhibits human nuclear receptor DAX1; inhibition, % at 6.75 µM; 340,000 compounds, 0.99% hits; HEK293 Gal4-DAX1 luciferase reporter, luminescence;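 active = inhibition above the mean over all tested compounds plus 3 SD, cut at about 4.2% in these data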;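 note: 0% = DAX1-transfected cells with DMSO and 100% = empty-vector control cells with DMSO; inhibition shows as a rise in luminescence from relieved DAX1 repression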
Target sequence (P51843 207-470 limits assumed): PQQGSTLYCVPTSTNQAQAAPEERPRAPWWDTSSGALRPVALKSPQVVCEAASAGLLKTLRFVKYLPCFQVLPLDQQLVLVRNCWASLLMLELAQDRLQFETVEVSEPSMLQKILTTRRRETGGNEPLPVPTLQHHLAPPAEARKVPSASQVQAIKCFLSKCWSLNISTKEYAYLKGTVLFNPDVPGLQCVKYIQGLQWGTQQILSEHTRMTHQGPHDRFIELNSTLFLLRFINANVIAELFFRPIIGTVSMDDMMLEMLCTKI
ssDAF-12 act = activators of S. stercoralis DAF-12 nuclear receptor; HEK293 ssDAF-12/GRIP1 lit1-tk-luc reporter, luminescence; % of 3 µM dafachronic acid response; activation, % at 6.8 µM; 370,000 compounds, 1% hits; AID 652126;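 active = activation above the mean over all tested compounds plus 3 SD, cut at about 0.9% in these data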;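 note: 0% = DMSO-only wells and 100% = 3 µM delta7-dafachronic acid wells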
* hit, by the source's call; / = no result shown.

SMILES	Wee1 stabilizer	DAX1 inh-1	hgDAF-12 ag	hcDAF12 agonist	DAX1 inh-2	ssDAF-12 act
O=C(Nc1ccccc1Oc1ccccc1)NC1CCCCN(Cc2ccc(Cl)cc2)C1=O (centres undefined)	/	-1	2	0	/	-1
O=C(OCc1cn(Cc2c(F)cccc2F)nn1)N1CCOCC1	/	1	3	-2	/	-1
O=C(CCNC(=O)N1CC(=O)Nc2ccccc21)NCc1cccc(Cl)c1	/	4.4*	4	0	3	-1
Cc1ccc(OCc2cc(C(=O)NCCn3cccn3)no2)cc1C	/	1	4	0	0	-1
CCOC(=O)c1c(N)n[nH]c1-c1ccc(OC)cc1	-3	0	1	-1	-1	-1
CCCNC(=O)CCn1c(=S)oc2ccccc21	1	1	-2	1	-3	-1
N/C(=N\OC(=O)CCCOc1ccc(Cl)cc1Cl)c1ccccn1	6	1	0	0	0	-2
COC(=O)C1(C(=O)OC)C[C@H](/C=C/c2ccccc2)N(Cc2ccccc2OC)[C@@H]1c1ccccc1	/	3.9*	1	-1	/	-1
Cc1ccnc(NC(=O)CCCNC(=O)c2ccc(Cl)cc2)c1	/	4.0*	8	1	1	0
O=C(NCc1cccs1)O[C@H]1CC[C@@]23CCCN2C(=O)CCC[C@H]3C1	/	/	-5	1	/	-1
CSCCC(c1nc2ccccc2[nH]1)n1c(/C=C/c2ccc(F)c(F)c2)nc2ccccc21 (centres undefined)	/	3	8	3	/	0.9*
COCc1cc(C)n(CC(=O)N/N=C/c2ccc(-c3ccc(Cl)c(C(=O)O)c3)o2)c(=O)c1C#N	0	0	-1	1	1	0.9*
COc1cc(Nc2cc(C)nc3ncnn23)cc(OC)c1	-1	1	-5	-1	0	-1
O=C(Nc1ccc(C(=O)O)cc1)/C(=C\c1ccc2c(c1)OCO2)NC(=O)c1ccccc1Cl	/	1	-3	1	0	-1
Nn1c(SCc2ccccc2)nc2c(cnn2-c2ccccc2)c1=O	3	1	2	2	0	-1
CC(=O)c1ccc(Nc2ncnc3c2oc2ccccc23)cc1	5	1	10	2	2	1.0*
Cc1c(C(=O)OCC(=O)NC(C)c2ccccc2)oc2ccccc12 (centres undefined)	/	2	1	5.7*	1	1
COc1ccc(C(=O)OCCc2sc[n+](CC(=O)c3ccccc3)c2C)cc1	/	-1	2	0	4.5*	-2
Cc1sc2ncnc(N/N=C/c3cccc(O)c3)c2c1C	-5	2	8	5.6*	3	0
S=c1[nH]nc(-c2ccncc2)n1/N=C/C(Cl)=C\c1ccccc1	-3	1	12*	1	0	-1
O=C(C[C@H]1C/C=C\C[C@H](NC(=O)OCC2c3ccccc3-c3ccccc32)C(=O)OC[C@H](Cc2ccccc2)NC1=O)N[C@H](CO)Cc1ccccc1	/	0	-3	-1	0	-1
CC(C)N1CCN(Cc2cc3ccccc3[nH]2)CC1CCO (centres undefined)	/	0	4	3	1	1.1*
COc1ccc(OC)c(-c2nc(C(=O)NCCCN3CCOCC3)cc3c2[nH]c2ccccc23)c1	/	1	-2	4	3	1.0*
COc1ccc(C2N(c3ccc(OC)cc3)C(=O)C3CCCN32)cc1 (centres undefined)	3	0	2	-1	5.3*	-1
O=C(C1CCC(Cn2c(=S)[nH]c3ccccc3c2=O)CC1)N1CCOCC1 (centres undefined)	-2	-1	-2	0	5.7*	-2
SMILES	Wee1 stabilizer	DAX1 inh-1	hgDAF-12 ag	hcDAF12 agonist	DAX1 inh-2	ssDAF-12 act
CCN(CC)CCCNC(=O)CCC(=O)Nc1ccc2nc(N3CCCCC3)cc(C)c2c1	-2	1	2	-1	6.7*	-2
O=C1NC[C@H](CCCCN2C[C@H](Cc3ccccc3)N(CCC3CCCCC3)C(=O)C2=O)N(CC2CCCCC2)C1=O	/	-1	3	0	/	-1
COc1ccc(Nc2ccc([N+](=O)[O-])cc2[N+](=O)[O-])cc1	-3	0	-1	-1	6.3*	-2
C=CCNC(=O)CN(C(=O)c1csc2ccc(Cl)cc12)c1cccc(Br)c1	/	0	-1	1	/	-1
CSc1ccccc1C(=O)OCC(=O)NC1CC1	/	0	1	0	1	-2
CCCCC(CC)C(=O)Nc1cc(C(=O)NCCC)ccc1N1CCC2(CC1)CC(c1cccc(Br)c1)=NO2 (centres undefined)	/	1	1	-1	2	-1
CC(NC(=O)Cc1ccccc1[N+](=O)[O-])c1ccccc1 (centres undefined)	-1	0	6	6.3*	/	0
CCOc1ccc(NS(=O)(=O)c2ccc(NS(C)(=O)=O)cc2)cc1	-3	0	-1	-1	1	-1
COC(=O)c1cccc(NC(=O)CCc2ccccc2)c1	9.4*	0	3	1	0	1
Cc1ccc(N=Nc2c(N)n[nH]c2N)cc1	/	1	6	2	0	-1
CSc1ccc(/C=C/C(=O)c2ccc(O)cc2)cc1	0	1	5	0	2	0
CC(=O)Nc1ccc(NC(=O)CSc2ncc(C(=O)Nc3ccccc3)c(=O)n2C)cc1	/	1	3	4	0	0
COc1ccc(C(C#N)=Cc2ccc(NC(C)=O)cc2)cc1	/	3.7*	6	0	1	-1
CC(C)COc1ccc(CNC(=S)N/N=C/c2ccc([N+](=O)[O-])cc2)cc1	10*	0	3	-1	1	-1
CCOC(=O)c1[nH]c2c(c1-c1ccccc1)C(=O)CC(c1ccc(OCC)cc1)C2 (centres undefined)	2	-1	5	-1	3	-1
CCn1c(SCC(=O)Nc2cccc(NC(C)=O)c2)nc2c([nH]c3ccccc32)c1=O	/	-2	4	1	0	1.1*
CCOc1ccccc1C(=O)NN1C(=O)CCC1=O	-1	0	4	4	3	1.0*
COc1ccccc1C(=O)Nc1cc(-c2ccc(C)cc2)no1	/	0	12*	4	0	1.0*
CC(=O)N1CCN(C2=NC(=O)N(c3ccc(Br)cc3)C(=O)C2)CC1	/	0	-3	-1	/	-2
Nc1ccc2nc(-c3ccccc3)cnc2c1	/	1	7	5	3	0
Cc1ccc(CNC(=O)c2ccc[nH]2)cc1	1	1	2	-2	5.6*	-1
COc1cc(/C=N/NC(=O)c2ccoc2C)cc(OC)c1OC	1	2	8	2	1	-1
COc1ccc(N(C(=O)c2ccncc2)S(=O)(=O)c2cccs2)cc1	9.1*	0	0	-1	3	-2
CC1=C2C3OC(=O)C(C)C3CCC2(C)C=CC1=NO (centres undefined)	/	-1	0	-1	-1	-1

Assay outcomes (PubChem BioAssay)
